Laboratory results taken from PubChem BioAssay (EPA / NIEHS).
Active and inactive are the calls of the source. How the source made its calls: active means hit-call score of the fitted dose curve at least 0.9, where 1 is the maximum; inactive means score below 0.9.

Tests used:
[1] = ATG_GRE_CIS: Attagene CIS-FACTORIAL HepG2 Assay for human Glucocorticoid Response Elements (GRE) (AID 2282947); settings: HepG2 GRE cis-reporter, Attagene multiplex mRNA; actives raise or lower the signal
Method in brief: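 Cells (HepG2) bearing transfected cis-promoter reporter transcription units were treated with chemical for 24 hours. Reporter mRNA was measured via RT-PCR with capillary electrophoresis, and activity was fitted in both directions relative to DMSO.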

[2] = ATG_M_32_CIS: Attagene CIS-FACTORIAL HepG2 Assay for M32 Transcription Factor (Internal Marker) (AID 2282949); settings: HepG2 Attagene cis-factorial M32 reporter, mRNA; actives raise or lower the signal;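 further: background control marker of the multiplexed CIS panel rather than a real target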
Method in brief: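 HepG2 transfectants (cis-regulated reporter transcription units) dosed 24 h. Reporter mRNA by RT-PCR plus CE, analysed as gain or loss relative to DMSO.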

[3] = ATG_M_06_CIS: Attagene CIS-FACTORIAL HepG2 Assay for M06 Transcription Factor (Internal Marker) (AID 2282950); settings: HepG2 Attagene CIS-FACTORIAL M06 internal marker reporter; actives raise or lower the signal
Method in brief: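 Cells (HepG2, transiently carrying cis-driven reporter units) receive chemical for 24 h before RNA isolation. Reporter cDNA is PCR-amplified, FAM-labelled by primer extension, HpaI-digested and sized on a capillary analyser.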

[4] = biological target: Hepatocyte nuclear factor 6 (Homo sapiens) (UniProt Q9UBC0); assay: ATG_HNF6_CIS: Attagene CIS-FACTORIAL HepG2 Assay for human Hepatocyte Nuclear Factor 6 (HNF6) (AID 2282952); settings: HepG2 Attagene cis-factorial HNF6 reporter transcription; actives raise or lower the signal
Sequence of Hepatocyte nuclear factor 6 (Homo sapiens) (Q9UBC0 whole entry, looked up): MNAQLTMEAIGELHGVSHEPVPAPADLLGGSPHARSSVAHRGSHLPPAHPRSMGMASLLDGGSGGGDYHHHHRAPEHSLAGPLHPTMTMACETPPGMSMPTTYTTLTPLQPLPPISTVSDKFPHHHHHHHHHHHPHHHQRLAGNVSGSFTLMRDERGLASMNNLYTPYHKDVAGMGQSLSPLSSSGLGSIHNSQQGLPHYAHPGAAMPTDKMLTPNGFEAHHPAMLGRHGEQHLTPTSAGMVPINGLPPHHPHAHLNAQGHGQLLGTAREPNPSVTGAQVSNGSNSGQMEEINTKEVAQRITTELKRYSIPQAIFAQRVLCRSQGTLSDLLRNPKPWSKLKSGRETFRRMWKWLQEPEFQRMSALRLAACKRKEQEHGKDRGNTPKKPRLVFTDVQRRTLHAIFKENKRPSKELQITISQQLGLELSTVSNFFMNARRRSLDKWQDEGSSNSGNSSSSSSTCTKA
Method in brief: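 Activity values derive from bidirectional fitting against DMSO of reporter mRNA levels, measured by capillary electrophoresis of labelled RT-PCR products from HepG2 cells exposed 24 h.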

[5] = biological target: Heat shock factor protein 1 (Homo sapiens) (UniProt Q00613); assay: ATG_HSE_CIS: Attagene CIS-FACTORIAL HepG2 Assay for human Heat Shock Transcription Factor 1 (HSE) (AID 2282953); settings: HepG2 HSE cis-reporter, Attagene RNA transcription; actives raise or lower the signal
Sequence of Heat shock factor protein 1 (Homo sapiens) (Q00613 whole entry, looked up): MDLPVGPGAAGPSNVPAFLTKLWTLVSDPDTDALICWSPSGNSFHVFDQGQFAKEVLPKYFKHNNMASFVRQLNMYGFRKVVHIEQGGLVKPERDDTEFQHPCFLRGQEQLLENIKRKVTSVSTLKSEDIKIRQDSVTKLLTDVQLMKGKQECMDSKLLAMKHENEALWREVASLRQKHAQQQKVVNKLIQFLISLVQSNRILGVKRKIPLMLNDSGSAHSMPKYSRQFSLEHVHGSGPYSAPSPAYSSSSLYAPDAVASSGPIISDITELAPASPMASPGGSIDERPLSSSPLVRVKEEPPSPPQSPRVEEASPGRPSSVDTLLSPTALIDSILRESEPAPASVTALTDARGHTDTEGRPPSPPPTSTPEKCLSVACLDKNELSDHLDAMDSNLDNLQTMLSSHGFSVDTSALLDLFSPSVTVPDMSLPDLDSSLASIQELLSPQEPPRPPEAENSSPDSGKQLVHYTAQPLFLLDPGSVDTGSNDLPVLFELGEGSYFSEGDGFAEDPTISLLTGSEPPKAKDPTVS
Method in brief: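 Liver-derived HepG2 cells carry transiently introduced multiple reporter units governed by cis promoters. Reporter RNA measured 24 h post-dose through reverse transcription, PCR amplification, fluorescent labelling and capillary electrophoresis, normalised to DMSO.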

[6] = ATG_MRE_CIS: Attagene CIS-FACTORIAL HepG2 Assay for human Metal Responsive Element (MRE) (AID 2282954); settings: HepG2 MRE cis-reporter transcription, Attagene multiplex; actives raise or lower the signal
Method in brief: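 Cells were transfected with cis-promoter reporter transcription units, then dosed for 24 h. RNA was reverse-transcribed, amplified, fluorescently labelled and resolved by capillary electrophoresis, and activity was fitted in both directions relative to DMSO.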

[7] = biological target: Hypoxia-inducible factor 1-alpha (Homo sapiens) (UniProt Q16665); assay: ATG_HIF1a_CIS: Attagene CIS-FACTORIAL HepG2 Assay for human Hypoxia Inducible Factor 1 (HIF1A) (AID 2282951); settings: HepG2 Attagene cis-factorial HIF1a reporter transcription; actives raise or lower the signal
Sequence of Hypoxia-inducible factor 1-alpha (Homo sapiens) (Q16665 whole entry, looked up): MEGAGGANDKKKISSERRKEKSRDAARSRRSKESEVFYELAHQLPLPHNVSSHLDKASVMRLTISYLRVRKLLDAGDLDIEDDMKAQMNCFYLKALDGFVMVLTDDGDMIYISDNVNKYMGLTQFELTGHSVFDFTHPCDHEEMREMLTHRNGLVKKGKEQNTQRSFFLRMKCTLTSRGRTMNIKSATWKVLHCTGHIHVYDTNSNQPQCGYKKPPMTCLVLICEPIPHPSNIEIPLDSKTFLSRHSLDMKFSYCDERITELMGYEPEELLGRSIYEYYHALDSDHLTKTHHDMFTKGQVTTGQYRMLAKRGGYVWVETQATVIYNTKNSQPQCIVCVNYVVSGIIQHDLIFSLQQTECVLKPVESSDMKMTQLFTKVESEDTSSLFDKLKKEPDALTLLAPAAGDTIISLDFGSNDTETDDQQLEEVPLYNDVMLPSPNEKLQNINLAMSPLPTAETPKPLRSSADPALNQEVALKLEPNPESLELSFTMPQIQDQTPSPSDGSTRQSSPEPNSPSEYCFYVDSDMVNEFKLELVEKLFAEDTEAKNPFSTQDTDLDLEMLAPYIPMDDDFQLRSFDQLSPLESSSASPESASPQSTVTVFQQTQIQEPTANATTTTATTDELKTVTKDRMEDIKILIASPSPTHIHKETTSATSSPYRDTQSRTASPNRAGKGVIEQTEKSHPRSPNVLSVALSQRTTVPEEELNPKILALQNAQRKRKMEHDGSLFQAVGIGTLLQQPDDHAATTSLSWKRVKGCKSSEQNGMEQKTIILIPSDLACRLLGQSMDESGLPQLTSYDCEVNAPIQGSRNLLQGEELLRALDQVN
Method in brief: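 Activity is fitted in both directions relative to DMSO. Reporter transcripts are read by RT-PCR, fluorescent primer extension and capillary electrophoresis after 24 h chemical treatment. The cells are HepG2 carrying transiently transfected cis-element-driven reporter units responding to endogenous factors.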

[8] = ATG_PBREM_CIS: Attagene CIS-FACTORIAL HepG2 Assay for human Phenobarbital-responsive Enhancer Module (PBREM) (AID 2282955); settings: HepG2 PBREM cis-reporter, Attagene multiplexed transcription; actives raise or lower the signal
Method in brief: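 Endogenous transcription factor activity was read from reporter transcripts in transiently transfected human HepG2 liver cells after 24 h dosing. RT-PCR products were fluorescently labelled, HpaI-cut and sized by capillary electrophoresis; activity fitted bidirectionally against DMSO baseline.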

[9] = ATG_ISRE_CIS: Attagene CIS-FACTORIAL HepG2 Assay for human Interferon Regulatory Factor 1 (IRF1) binding to an Interferon-Stimulated Response Element (ISRE) (AID 2282948); settings: HepG2 ISRE cis-reporter (Attagene), mRNA transcription readout; actives raise or lower the signal
Method in brief: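 Endogenous transcription factor activity read as reporter transcript abundance via RT-PCR and capillary electrophoresis. HepG2 cells transiently transfected, 24 h chemical exposure. Gain or loss fitted against DMSO baseline.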

| SMILES | outcome [1] | outcome [2] | outcome [3] | outcome [4] | outcome [5] | outcome [6] | outcome [7] | outcome [8] | outcome [9] | AC50 [9] | AC50 [5] | AC50 [6] | AC50 [1] | AC50 [8] |
| --- | --- | --- | --- | --- | --- | --- | --- | --- | --- | --- | --- | --- | --- | --- |
| c1ccc(-c2ccccn2)nc1 | inactive | inactive | inactive | inactive | inactive | inactive |  |  |  |  |  |  |  |  |
| CC(C)CC(O)Cc1ccccc1 (configuration not stated) | inactive | inactive | inactive | inactive | inactive | inactive | inactive | inactive |  |  |  |  |  |  |
| CC1=CC[C@H]2C[C@@H]1C2(C)C |  | inactive | inactive | inactive | inactive | inactive | inactive |  | inactive |  |  |  |  |  |
| CCCCCCCCCCOC(C)=O |  | inactive | inactive | inactive | inactive | inactive | inactive | inactive | inactive |  |  |  |  |  |
| CC=CC(=O)N(CC)c1ccccc1C | inactive | inactive | inactive | inactive | inactive | inactive |  | inactive |  |  |  |  |  |  |
| O=c1c2ccccc2nnn1CCl | inactive | inactive | inactive |  | inactive | inactive | inactive | inactive |  |  |  |  |  |  |
| Cc1ccc(C(C)(C)C)cc1 |  | inactive | inactive | inactive | inactive | inactive | inactive | inactive | inactive |  |  |  |  |  |
| CCC(CC)C(=O)O | inactive | inactive |  | inactive | inactive | inactive | inactive | inactive |  |  |  |  |  |  |
| CCCCC/C=C\CCC=O |  | inactive | inactive | inactive | inactive | inactive | inactive | inactive | inactive |  |  |  |  |  |
| OC1CCCC1 | inactive | inactive |  | inactive | inactive | inactive |  | inactive | inactive |  |  |  |  |  |
| CN(C)CCCN(C)C | inactive | inactive | inactive | inactive | inactive | inactive |  | inactive |  |  |  |  |  |  |
| c1ccc(CNCc2ccccc2)cc1 | inactive | inactive |  | inactive | inactive | inactive |  | inactive |  |  |  |  |  |  |
| C=CC(C)(CCC=C(C)C)OC(=O)CC(C)C (configuration not stated) | inactive | inactive |  | inactive |  |  | inactive | inactive |  | 147 µM (active) | 155 µM (active) | 148 µM (active) |  |  |
| CC(=O)OCC(=O)[C@@]12N=C(C)O[C@@H]1C[C@H]1[C@@H]3CCC4=CC(=O)C=C[C@]4(C)[C@H]3[C@@H](O)C[C@@]12C |  | inactive |  |  | inactive | inactive | inactive | inactive | inactive |  |  |  | 0.189 µM (active) |  |
| OC1CCCCCCCCCCC1 | inactive | inactive | inactive |  | inactive |  |  | inactive |  |  |  | 100 µM (active) |  |  |
| c1c[nH]cn1 | inactive | inactive | inactive | inactive | inactive | inactive | inactive |  |  |  |  |  |  |  |
| CCOC(=O)CC(C(C)=O)C(C)=O | inactive | inactive |  | inactive | inactive | inactive | inactive | inactive | inactive |  |  |  |  |  |
| COc1ccc2nc(N)sc2c1 | inactive | inactive |  | inactive |  | inactive | inactive | inactive | inactive |  |  |  |  |  |
| COC=O |  | inactive | inactive | inactive | inactive | inactive | inactive | inactive | inactive |  |  |  |  |  |
| O=C1CCC(=O)N1Cl | inactive | inactive |  | inactive | inactive | inactive | inactive | inactive | inactive |  |  |  |  |  |

| SMILES | outcome [1] | outcome [2] | outcome [3] | outcome [4] | outcome [5] | outcome [6] | outcome [7] | outcome [8] | outcome [9] | AC50 [9] | AC50 [5] | AC50 [6] | AC50 [1] | AC50 [8] |
| --- | --- | --- | --- | --- | --- | --- | --- | --- | --- | --- | --- | --- | --- | --- |
| CCCCCCCCCCCCCOP(=O)(O)O |  | inactive | inactive | inactive | inactive | inactive | inactive | inactive | inactive |  |  |  |  |  |
| CCC(C)(C)C1CCCCC1OC(C)=O (configuration not stated) |  | inactive | inactive | inactive | inactive | inactive | inactive | inactive | inactive |  |  |  |  |  |
| COC(=O)c1ccc2cc(C(=O)OC)ccc2c1 | inactive | inactive | inactive | inactive | inactive | inactive | inactive |  |  |  |  |  |  |  |
| COC(=O)c1c(C)cc(O)c(C)c1O |  | inactive | inactive | inactive | inactive | inactive | inactive | inactive | inactive |  |  |  |  |  |
| CC(C)(C)C1CCCCC1=O (configuration not stated) | inactive | inactive | inactive | inactive | inactive | inactive | inactive | inactive |  |  |  |  |  |  |
| CCCCCCCCC(=O)OCC | inactive | inactive | inactive | inactive | inactive | inactive | inactive |  |  |  |  |  |  |  |
| CCOC(=O)c1ccc(N(C)C)cc1 | inactive | inactive |  | inactive |  | inactive |  | inactive | inactive |  |  |  |  |  |
| O=C1CCCN1CCO | inactive | inactive |  | inactive | inactive | inactive | inactive | inactive | inactive |  |  |  |  |  |
| CC(=O)OCCC1CCCCC1 | inactive | inactive |  | inactive | inactive | inactive |  | inactive | inactive |  |  |  |  |  |
| Cc1ccc2c(c1)C(=O)c1ccccc1C2=O | inactive | inactive |  | inactive | inactive | inactive | inactive | inactive | inactive |  |  |  |  |  |
| Cc1cccc(OCCOc2cccc(C)c2)c1 | inactive | inactive |  | inactive | inactive | inactive | inactive | inactive | inactive |  |  |  |  |  |
| Cc1cc(C)c(C(=O)O)c(C)c1 | inactive | inactive |  | inactive | inactive | inactive |  | inactive |  |  |  |  |  |  |
| O=C(Nc1ccccc1SSc1ccccc1NC(=O)c1ccccc1)c1ccccc1 | inactive | inactive |  | inactive |  | inactive | inactive | inactive | inactive |  | 47.1 µM (active) |  |  |  |
| O=c1[nH]nc(-c2ccc([N+](=O)[O-])o2)o1 | inactive | inactive | inactive | inactive | inactive | inactive | inactive | inactive |  |  |  |  |  |  |
| Nc1ncn([C@@H]2O[C@H](CO)[C@@H](O)[C@H]2O)c(=O)n1 | inactive | inactive | inactive | inactive | inactive | inactive |  | inactive |  |  |  |  |  |  |
| O=C(O)c1ccccc1Nc1cccc(C(F)(F)F)c1 | inactive | inactive |  | inactive | inactive |  |  | inactive | inactive |  |  | 100 µM (active) |  |  |
| CC(=O)OCc1ccco1 |  | inactive | inactive | inactive | inactive | inactive | inactive | inactive | inactive |  |  |  |  |  |
| CCCCCCCCCCCCCCCCCC#N | inactive | inactive |  | inactive | inactive | inactive |  | inactive | inactive |  |  |  |  |  |
| CCN(CC)c1ccc(C(=O)c2ccccc2C(=O)O)c(O)c1 | inactive | inactive | inactive | inactive | inactive | inactive | inactive |  |  |  |  |  |  | 1.89 µM (active) |
